This note sets out measurements from PubChem BioAssay (Tox21).

Test [1] can be described thus: qHTS assay for small molecule agonists of the p53 signaling pathway (AID 651631; calls by dose curve; also: nearly all actives have a fitted effect of over 15% in size; also: potency is read from the fitted curve at half-maximal effect). An outline of the steps: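 HCT-116 p53RE-bla reporter line, 16 h compound treatment at 37 °C, then fluorescence after 2 h with B/G FRET substrate.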
(In general: Quantitative high-throughput screening tests each substance at several concentrations.)

The nature of test [2]: qHTS assay for small molecules that induce genotoxicity in human embryonic kidney cells expressing luciferase-tagged ATAD5 (AID 651632). Also: nearly all actives have a fitted effect of over 15% in size. The method, boiled down: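 Luminescence read-out: after 16 hr compound exposure at 37C, ATAD5-luciferase HEK293T cells received Amplite, 30 min RT, then CCD imaging. A rise in signal marks genotoxic stress.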
Test [3] in a line: qHTS assay for small molecule agonists of the p53 signaling pathway - cell viability (AID 651633; calls by dose curve; also: nearly all actives have a fitted effect of over 30% in size; also: potency is read from the fitted curve at half-maximal effect). The method, boiled down:
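p53RE-bla cells, seeded at 4,000 per well and rested 5 h at 37 C/5% CO2, received compounds in DMSO for 16 h at 37 C. CellTiter-Glo was then added, and luminescence was read after 30 min at room temperature to gauge cytotoxicity.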

The nature of test [4]: qHTS assay for small molecules that induce genotoxicity in human embryonic kidney cells expressing luciferase-tagged ATAD5 - cell viability (AID 651634; calls by dose curve; also: nearly all actives have a fitted effect of over 25% in size). The method, boiled down: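 HEK293T ATAD5-luc cells, 2,000/well; compound 15.5 hr, 37C/5% CO2; CellTiter-Fluor 30 min, 37C; fluorescence read.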
Test [5] is described as follows: qHTS assay for small molecule disruptors of the mitochondrial membrane potential - cell viability (AID 720634; calls by dose curve;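 also: human HepG2 liver cancer cells; nearly all actives have a fitted effect of over 20% in size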). An outline of the steps:
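Luminescence from CellTiter-Glo (ATP content) gave viability in HepG2 cells, read in the same wells as the MMP dye assay after 1 hr compound exposure at 37 C.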

Test [6] can be described thus: qHTS assay for small molecule disruptors of the mitochondrial membrane potential (AID 720635). Also: potency is read from the fitted curve at half-maximal effect. An outline of the steps:
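HepG2 cells (2,000/well) attached overnight at 37C, then took compound for 1 hr at 37C, 5% CO2. Mito-MPS dye was added for 30 min; fluorescence was read at 490/535 nm (monomers) and 540/590 nm (aggregates).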

The nature of test [7]: qHTS assay to test for compound auto fluorescence at 590 nm (red) in HepG2 cells (AID 720674). The method, boiled down:
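Rose Bengal sodium served as the red fluorophore standard. HepG2 monolayers (overnight attachment, MEM with 10% FBS) were exposed to test compounds for 1 hr at 37 C and read at Ex 540/Em 590 nm.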

Test [8] in a line: qHTS assay to test for compound auto fluorescence at 535 nm (green) in HepG2 cells (AID 720675).
Test [9] in a line: qHTS assay to test for compound auto fluorescence at 460 nm (blue) in HEK293 cells (AID 720678). An outline of the steps:
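Auto fluorescence in the blue band was quantified as triamterene equivalency. HEK293 cells were seeded at 2,000/well, dosed after a 4-5 hr attachment, and kept overnight at 37C before the 405/460 nm reading.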

Test [10] can be described thus: qHTS assay to test for compound auto fluorescence at 535 nm (green) in HEK293 cells (AID 720680).
Test [11] can be described thus: qHTS assay to test for compound auto fluorescence at 460 nm (blue) in HEK293 cell free culture (AID 720681). An outline of the steps:
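Test compounds were pinned into cell-free culture medium (DMEM with 10% FBS) and fluorescence was read directly at Ex/Em 405/460 nm. Signals were expressed as fluorescence equivalents of triamterene, with DMSO vehicle as control.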

Test [12] in a line: qHTS assay to test for compound auto fluorescence at 535 nm (green) in HEK293 cell free culture (AID 720682). An outline of the steps: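 Steps: dispense DMEM/10% FBS into empty wells; pin in compound or DMSO; measure fluorescence at 485/535 nm. Values are fluorescein equivalents.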
A short description of test [13]: qHTS assay to test for compound auto fluorescence at 590 nm (red) in HEK293 cell free culture (AID 720683). The method, boiled down: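 Tox21 10K library compounds were pinned into cell-free DMEM with 10% FBS and fluorescence was read at excitation 540 nm. Activity is expressed as Rose Bengal sodium equivalency.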
A short description of test [14]: qHTS assay to test for compound auto fluorescence at 590 nm (red) in HepG2 cell free culture (AID 720684). An outline of the steps: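 Readout: intrinsic compound fluorescence at 590 nm emission after 540 nm excitation, scaled to Rose Bengal sodium. Matrix was cell-free MEM with 10% FBS; DMSO vehicle wells served as control.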
A short description of test [15]: qHTS assay to test for compound auto fluorescence at 460 nm (blue) in HepG2 cell free culture (AID 720685). An outline of the steps: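 Cell-free plates of MEM plus 10% FBS received 23 nL compound or DMSO vehicle; blue-channel (405/460 nm) intensity scored against triamterene as reference fluorophore.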
The nature of test [16]: qHTS assay to test for compound auto fluorescence at 535 nm (green) in HepG2 cell free culture (AID 720686).
Test [17] in a line: qHTS assay to test for compound auto fluorescence at 460 nm (blue) in HepG2 cells (AID 720687). An outline of the steps: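 Cells (2,000/well in MEM with 10% FBS) attached overnight at 37 C, then were exposed to compound or DMSO for 1 hr at 37 C, 5% CO2. Fluorescence read at Ex/Em 405/460 nm, expressed as triamterene-equivalent signal.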
The target in test [18] is Glucocorticoid receptor (Homo sapiens) (UniProt P04150). Kind of test: qHTS assay to identify small molecule agonists of the glucocorticoid receptor (GR) signaling pathway (AID 720691; active = well fitted activation curve with a large enough effect in the signal ratio in the repeat runs, not every such curve was filed as active; the % refers to the signal ratio; also: potency is read from the fitted curve at half-maximal effect). The settings on record: GR-bla HeLa, beta-lactamase reporter ratio, 18 h; activation: at 62.4 µM (top of the series). An outline of the steps:
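HeLa GR-bla reporter line; cells pre-incubated 4 h, compound in DMSO 18 h at 37 C; LiveBLAzer B/G FRET substrate 2 h RT; fluorescence intensity read-out.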

A short description of test [19]: qHTS assay to test for compound auto fluorescence at 590 nm (red) in HEK293 cells (AID 720679). The method, boiled down:
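Autofluorescence equivalency to Rose Bengal sodium, 540/590nm, in HEK293 cells exposed overnight to 23 nL compound per well.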

In test [20] the target is Glucocorticoid receptor (Homo sapiens) (UniProt P04150). Kind of test: qHTS assay to identify small molecule antagonists of the glucocorticoid receptor (GR) signaling pathway (AID 720692; active = well fitted inhibition curve with a large enough effect in the signal ratio in the repeat runs, not every such curve was filed as active; the % refers to the signal ratio; also: potency is read from the fitted curve at half-maximal effect). The method, boiled down:
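Read-out: beta-lactamase FRET substrate fluorescence, 2 h at room temperature, in HeLa cells stably carrying a GRE-driven bla reporter. Compounds were co-incubated with 5 nM dexamethasone agonist (final) for 18 h at 37 C.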

A number with no mark means an inactive call. Results filed as inconclusive are left out. Active and inactive are the calls of the source. Unless noted, calls follow the shape of the dose curve; as a rule, active = well fitted curve in the direction sought with a large enough effect in the repeat runs; inconclusive = weak or mixed curves; inactive = no such curve, though single readings can be large; an effect the other way counts as inactive or inconclusive.

Sequence of Glucocorticoid receptor (Homo sapiens) (P04150 whole entry, looked up): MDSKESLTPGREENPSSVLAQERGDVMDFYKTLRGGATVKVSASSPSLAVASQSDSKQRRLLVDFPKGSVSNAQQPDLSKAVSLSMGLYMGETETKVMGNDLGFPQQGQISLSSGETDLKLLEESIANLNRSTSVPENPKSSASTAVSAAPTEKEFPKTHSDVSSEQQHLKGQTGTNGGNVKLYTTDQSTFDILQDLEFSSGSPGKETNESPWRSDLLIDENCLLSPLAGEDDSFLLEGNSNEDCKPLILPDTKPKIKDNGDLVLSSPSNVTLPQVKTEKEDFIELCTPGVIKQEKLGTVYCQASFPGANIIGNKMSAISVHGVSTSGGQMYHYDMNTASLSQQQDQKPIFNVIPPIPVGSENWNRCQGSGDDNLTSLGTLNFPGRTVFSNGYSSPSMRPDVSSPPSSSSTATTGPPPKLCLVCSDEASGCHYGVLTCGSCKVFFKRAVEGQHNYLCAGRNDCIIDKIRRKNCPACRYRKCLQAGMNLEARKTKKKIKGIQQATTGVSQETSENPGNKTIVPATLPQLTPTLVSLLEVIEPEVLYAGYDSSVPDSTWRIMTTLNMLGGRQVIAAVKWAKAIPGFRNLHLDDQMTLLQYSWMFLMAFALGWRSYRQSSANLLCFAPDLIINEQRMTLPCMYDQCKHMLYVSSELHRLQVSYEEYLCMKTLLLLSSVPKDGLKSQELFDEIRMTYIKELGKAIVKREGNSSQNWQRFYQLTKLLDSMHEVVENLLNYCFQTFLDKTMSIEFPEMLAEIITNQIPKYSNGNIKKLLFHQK

On to `CNC(=O)c1ccccc1`, for which the Potency result in test [1], in [2], in test [3], in test [4], in test [5] and in test [6] was “inactive” throughout. Further, the Potency result in test [7], in test [8], in test [9], in [11], in test [13] and in test [14] was “inactive” throughout. For the same molecule, the Potency result in test [15], in [16], in test [17] and in [18] was “inactive” in each case. The result in test [10] and in test [12] was inactive.
Take `COc1ccc(-c2ccc3cc(C(=O)O)ccc3c2)cc1C12CC3CC(CC(C3)C1)C2`: the Potency is 2.37 µM (active) in test [1] and 3.76 µM (active) in test [3]. The Potency result in [2], in test [4], in test [5], in test [7], in test [8] and in test [9] was “inactive” throughout. In addition, the Potency entry in test [11], in [13], in test [14], in test [15], in test [16] and in test [17] was “inactive” in each case. For the same molecule, the result in test [10] and in [12] was inactive.
For `c1ccc(CSCc2ccccc2)cc1`, the Potency entry in test [1], in test [2], in [3], in test [4], in test [5] and in test [7] was “inactive” throughout. For the same molecule, the Potency result in [8], in test [9], in test [19], in [11], in test [13] and in [14] was “inactive” in each case. In addition, the Potency result in [15], in test [16], in test [17] and in [18] was “inactive” each time. Also, the Potency in test [6] is 43.1 µM (active). Moreover, the result in test [10] and in test [12] was inactive.
`Cc1cccc2c1cc1ccc3cccc4ccc2c1c34`: the values for the Potency in test [1] and in [18] were 2.49 µM (active) and 5.01 µM [fluorescent] (active), respectively. Moreover, the Potency entry in test [2], in test [3], in [4], in [5], in test [7] and in [9] was “inactive” throughout. The Potency result in test [19], in test [11], in test [13], in [14], in test [15] and in test [16] was “inactive” each time. The Potency result in [17] was “inactive”. Besides, the molecule was classed as inactive in test [10] and in test [12].
For the molecule `O=C(O)c1ccc(Cl)c(Cl)c1`, the Potency entry in test [1], in test [2], in [3], in test [4], in [5] and in [7] was “inactive” each time. Also, the Potency entry in [8], in test [9], in test [11], in test [13], in [14] and in test [15] was “inactive” throughout. Besides, the Potency result in test [16] and in test [17] was “inactive” each time. For the same molecule, the molecule was called inactive in test [10] and in [12].
As to `CC(=O)S[C@@H]1CC2=CC(=O)CC[C@]2(C)[C@H]2CC[C@@]3(C)[C@@H](CC[C@@]34CCC(=O)O4)[C@H]12`, the Potency in test [1] was 17.2 µM (active); in test [20] it was 5.35 µM (active). Besides, the Potency result in test [2], in test [3], in [4], in test [5], in [7] and in test [8] was “inactive” each time. In addition, the Potency entry in test [9], in test [19], in [11], in [13], in [14] and in [15] was “inactive” throughout. Further, the Potency entry in [16] and in test [17] was “inactive” each time. The call in test [10] and in test [12] was inactive.
On to `N/C(=N\N=C\c1ccc(Cl)cc1)N/N=C/c1ccc(Cl)cc1`, for which the Potency in test [1] and in test [3] was 26.6 µM (active) each time. Also, the Potency entry in test [2], in test [4], in test [5], in test [7], in test [8] and in test [9] was “inactive” in each case. Also, the Potency result in [19], in [11], in test [13], in test [16], in test [17] and in [18] was “inactive” throughout. Further, the Potency entry in test [20] is “inactive”. The call in test [10] and in test [12] was inactive.
Regarding `CCCC1O[C@@H]2C[C@H]3[C@@H]4CCC5=CC(=O)C=C[C@]5(C)[C@H]4[C@@H](O)C[C@]3(C)[C@]2(C(=O)CO)O1` (stereo partly specified), the Potency result in [1], in test [2], in test [3], in test [4], in test [5] and in [6] was “inactive” in each case. The Potency entry in test [7], in test [8], in test [9], in test [11], in test [13] and in test [14] was “inactive” in each case. In addition, the Potency entry in [15], in [16] and in test [17] was “inactive” throughout. For the same molecule, the molecule was called inactive in test [10] and in test [12].
For the molecule `C=C(C)C(=O)OCC[N+](C)(C)C`, the Potency result in test [1], in test [2], in test [3], in [4], in [5] and in test [7] was “inactive” throughout. The Potency entry in test [8], in [9], in test [19], in test [11], in test [13] and in test [17] was “inactive” throughout. Further, the Potency result in test [18] and in test [20] was “inactive” each time. The result in test [10] and in test [12] was inactive.
With `CCOC(=O)/C=C(C)/C=C/C=C(C)/C=C/c1c(C)cc(OC)c(C)c1C`, the Potency in [1] is 21.1 µM (active). The Potency result in [2], in [3], in test [4], in test [5], in [7] and in test [8] was “inactive” in each case. Moreover, the Potency result in test [9], in [19], in test [13], in test [14], in test [15] and in [16] was “inactive” throughout. For the same molecule, the Potency entry in test [17] and in test [20] was “inactive” each time. Moreover, the molecule was classed as inactive in test [10] and in test [12].
On to `O=c1[nH]cnc2nc[nH]c12`, for which the Potency entry in [1], in test [2], in [3], in test [4], in [5] and in test [6] was “inactive” in each case. Also, the Potency result in [7], in test [8], in test [9], in test [19], in [11] and in [13] was “inactive” throughout. Further, the Potency entry in [14], in [15], in test [16] and in test [17] was “inactive” throughout. Moreover, the molecule was called inactive in test [10] and in [12].
Consider `CSc1ccc(C(=O)c2[nH]c(=O)[nH]c2C)cc1`, for which the Potency result in [1], in test [2], in test [3], in test [4], in test [5] and in test [6] was “inactive” each time. Moreover, the Potency result in [7], in [9], in test [19], in test [11], in test [13] and in [14] was “inactive” throughout. The Potency entry in test [15], in [16] and in test [17] was “inactive” each time. In addition, the result in test [10] and in test [12] was inactive.
